Only some compounds are listed: those with a hit (about 1.6% of all), similar ones and a draw of the others.
KCNQ2 pot: potentiators of rat KCNQ2 potassium channel; B-score at 10 µM; actives 0.54% (n = 310,000); CHO-K1 KCNQ2, FluxOR thallium flux fluorescence; active compounds read high;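 active = fluorescence ratio B-score at least 3 SD of library B-scores, with initial fluorescence B-score within 3 of them, cut at about 5.3 in these data; same plate scores as AID 2156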;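 also: B-score of peak minus minimum over baseline fluorescence ratio after K+ and Tl+ stimulus; positive B-score means potentiation of KCNQ2 with more thallium influx and brighter signal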
KCNQ2 block: blocks the rat KCNQ2 potassium channel; O88943; CHO-K1 KCNQ2, FluxOR thallium flux, 20 min; active compounds read low; B-score at 10 µM; actives 1.1% (n = 310,000);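 active = fluorescence ratio B-score at most minus 3 library SDs, with starting brightness B-score within 2 library SDs, cut at about -5.5 in these data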
Kir21 confirm: confirmation of mouse Kir2.1 potassium channel inhibitors | shares compounds with KCNQ2 pot | Kir2.1-expressing cells, FluxOR thallium flux fluorescence; active compounds read low | Tl flux remaining, % of negative control (active compounds read low), % at 10 µM | actives 41% (n = 2,300);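 active = Primary-screen hit whose thallium flux fell at least 3 control SD below untreated wells in both duplicates, with normal baseline fluorescence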
HEK293 ctr: counter-screen for Kir2.1 inhibitors: effect in parental HEK293 cells; shares compounds with KCNQ2 pot; FluxOR thallium flux fluorescence; 0% = unstimulated blank wells; FluxOR signal as % of negative control (100 = no effect), % at 10 µM; actives 19% (n = 2,300); AID 2105;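 active = dye signal at least 3 control SD above or below untreated wells in both duplicates, raw fluorescence within 3, either direction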;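 also: percent is based on the flux ratio of peak minus minimum fluorescence over baseline F0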
CHO-K1 Tl ctr: counter-screen for KCNQ2 potentiators: effect in parental CHO-K1 cells; actives 43% (n = 1,200); activity increase over 3SD of controls, % at 10 µM; FluxOR thallium flux fluorescence; zero = vehicle mean+3SD, 100% = vehicle-minus-blank window; shares compounds with KCNQ2 pot;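 active = signal rise of at least 3 SD above the untreated control mean, in both duplicate wells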;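 also: counter screen of KCNQ2 potentiator hits so any rise reflects channel-independent effects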
KCNQ1 sel pot: selectivity of KCNQ2 potentiators: effect on human KCNQ1. shares compounds with KCNQ2 pot. CHO KCNQ1 stable, FluxOR thallium flux fluorescence; beyond 3SD, as % of vehicle-control signal. activation over 3SD threshold, % at 10 µM. actives 28% (n = 1,200). AID 2283;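 active = fluorescence ratio rise of at least 3 SD of vehicle wells above their mean, in both replicate wells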
Target sequence (P51787 whole entry, looked up): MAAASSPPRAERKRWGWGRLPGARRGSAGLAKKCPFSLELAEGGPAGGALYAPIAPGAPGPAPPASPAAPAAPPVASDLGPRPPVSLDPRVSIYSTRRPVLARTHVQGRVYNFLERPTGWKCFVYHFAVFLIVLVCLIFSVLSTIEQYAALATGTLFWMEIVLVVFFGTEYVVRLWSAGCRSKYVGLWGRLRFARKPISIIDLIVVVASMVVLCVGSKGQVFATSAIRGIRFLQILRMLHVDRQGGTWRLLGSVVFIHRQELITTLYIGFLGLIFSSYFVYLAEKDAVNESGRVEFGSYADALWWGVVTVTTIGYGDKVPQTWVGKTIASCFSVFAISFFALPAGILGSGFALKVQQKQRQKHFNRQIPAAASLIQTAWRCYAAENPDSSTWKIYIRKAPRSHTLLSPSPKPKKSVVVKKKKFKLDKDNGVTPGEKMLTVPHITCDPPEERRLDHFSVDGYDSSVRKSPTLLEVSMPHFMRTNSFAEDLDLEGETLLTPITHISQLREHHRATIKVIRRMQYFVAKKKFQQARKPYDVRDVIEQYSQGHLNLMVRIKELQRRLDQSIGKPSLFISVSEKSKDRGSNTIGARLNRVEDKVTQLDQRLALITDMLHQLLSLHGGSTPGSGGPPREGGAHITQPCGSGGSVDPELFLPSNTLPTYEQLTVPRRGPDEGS
KCNQ2 pot conf: rat KCNQ2 channel potentiator confirmation | potentiation, less the hit threshold, % at 10 µM | actives 68% (n = 1,200) | shares compounds with KCNQ2 pot | CHO-KCNQ2 cells, FluxOR thallium flux fluorescence;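 active = fluorescence ratio rising 3 SD or more over the vehicle control mean in both replicates, plus primary screen hit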;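 also: peak minus minimum thallium fluorescence divided by baseline after K/Tl stimulus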
Kir21 spec: tests whether KCNQ2 potentiators also affect mouse Kir2.1 | HEK293 Kir2.1, FluxOR thallium flux fluorescence | actives 2% (n = 1,200) | shares compounds with KCNQ2 pot | AID 2345 | activity over 3SD threshold, % at 10 µM;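 active = fluorescence ratio rise of at least 3 SD above the vehicle-control mean, seen in both replicates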
KCNQ2 W236L MoA: rat KCNQ2 W236L mutant potentiation by KCNQ2 potentiators; actives 10% (n = 940); CHO KCNQ2-W236L, automated patch clamp current; shares compounds with KCNQ2 pot; current increase over 3SD of negative controls (%), active compounds read high, % at 25 µM;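 active = current increase at least 3 SD of the untreated controls above them in both duplicate recordings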
Numbers stand for hits.

For O=C(/C=C/c1ccc([N+](=O)[O-])cc1)/C=C/c1ccco1 the results were KCNQ2 pot inactive, KCNQ2 block -6.1, Kir21 confirm inactive and HEK293 ctr inactive.
CCCC(=O)Nc1ccc(C#Cc2ccccc2)cc1 was read as KCNQ2 block inactive.
For CC1CCCN(c2ccc(C(=O)OCC(=O)N3c4ccccc4Sc4ccccc43)cc2[N+](=O)[O-])C1 (centres undefined) the results were KCNQ2 block inactive.
Cc1ccc(C)c(CSCc2nc3ccccc3[nH]2)c1 was read as KCNQ2 block inactive, Kir21 confirm 74.0% and HEK293 ctr inactive.
O=C(NC(=S)Nc1ccc(Cl)cc1)c1ccccc1 was read as KCNQ2 block inactive.
For c1ccc(CNc2c3ccccc3nc3ccccc23)cc1 the results were KCNQ2 pot inactive, KCNQ2 block inactive, Kir21 confirm 24% and HEK293 ctr inactive.
Cc1ccc(OCC(=O)NNC(=O)C2CSC3(C)CCC(=O)N23)cc1 (centres undefined) was read as KCNQ2 block inactive.
Screening COc1ccc(C2CC(c3ccccc3)Nc3nc(NS(C)(=O)=O)nn32)cc1 (centres undefined) returned KCNQ2 block inactive.
For CC1(C)C2CC=C(/C=N/NC(=S)NCCc3ccccc3)C1C2 (centres undefined) the results were KCNQ2 pot 5.5, KCNQ2 block inactive, Kir21 confirm inactive, HEK293 ctr inactive, CHO-K1 Tl ctr inactive, KCNQ1 sel pot inactive, KCNQ2 pot conf inactive and Kir21 spec inactive.
For COc1cccc(NC(=O)c2csc3c2CCCC3)c1 the results were KCNQ2 pot 8, KCNQ2 block inactive, Kir21 confirm inactive, HEK293 ctr inactive, CHO-K1 Tl ctr inactive, KCNQ1 sel pot inactive, KCNQ2 pot conf 1.2, Kir21 spec inactive and KCNQ2 W236L MoA inactive.
Screening Cc1ccc(CNC(=O)CN(C(=O)C2(C)CC(=O)N=C3C=CC=CN32)c2ccc(F)cc2)cc1 (centres undefined) returned KCNQ2 pot inactive and KCNQ2 block inactive.
For O=C(Cn1ncc2c3ccccc3n(Cc3cccc(Cl)c3)c2c1=O)NCC1CCCO1 (centres undefined) the results were KCNQ2 pot 8.18, KCNQ2 block inactive, Kir21 confirm inactive, HEK293 ctr inactive, CHO-K1 Tl ctr 69.1, KCNQ1 sel pot inactive, KCNQ2 pot conf 2.4, Kir21 spec inactive and KCNQ2 W236L MoA inactive.
Screening CCn1c(SCC(=O)NC2CCCCC2)nnc1-c1ccccc1F returned KCNQ2 block inactive.
Screening CC(=O)C1=C(C)NC(SCC(N)=O)=C(C#N)C1CC(C)C (centres undefined) returned KCNQ2 block inactive.
O=C1NC(=S)SC1=C1CCCCCC1 was read as KCNQ2 pot 23.1, KCNQ2 block inactive, Kir21 confirm inactive, HEK293 ctr 357.0%, CHO-K1 Tl ctr 39.5, KCNQ1 sel pot 7.2, KCNQ2 pot conf 57.2, Kir21 spec inactive and KCNQ2 W236L MoA inactive.
COC(=O)[C@]1(Cc2ccccc2)N[C@H](c2ccc(-c3cc(C(C)=O)cs3)cc2)[C@@H]2C(=O)N(C)C(=O)[C@@H]21 was read as KCNQ2 pot inactive and KCNQ2 block inactive.
`Cc1sc2nc[nH]c(=S)c2c1-c1ccccc1` gave KCNQ2 pot 11.7, KCNQ2 block inactive, Kir21 confirm inactive, HEK293 ctr inactive, CHO-K1 Tl ctr inactive, KCNQ1 sel pot 13.3, KCNQ2 pot conf 39.7, Kir21 spec inactive and KCNQ2 W236L MoA inactive.
`Cn1c(CCNC(=O)c2ccccc2F)nnc1SCC(=O)Nc1nncs1` gave KCNQ2 pot inactive and KCNQ2 block inactive.
`CC(C)(C)OC(=O)N1CCC(c2cc(=O)n3[nH]cc(C(=O)Nc4ccc(F)c(Cl)c4)c3n2)CC1` gave KCNQ2 pot inactive and KCNQ2 block inactive.
`Cc1ccc(C)c(C(C)NC(=S)NC2CCCCC2)c1` (centres undefined) gave KCNQ2 pot inactive and KCNQ2 block inactive.
`O=C(Oc1ccc(Br)cc1C(=S)N1CCOCC1)c1ccccc1` gave KCNQ2 block inactive.
CC(C)NC(=O)Nc1n[nH]c(Nc2ccc(Cl)cc2)n1 was read as KCNQ2 pot 5.61, KCNQ2 block inactive, Kir21 confirm inactive, HEK293 ctr inactive, CHO-K1 Tl ctr 9.6, KCNQ1 sel pot inactive, KCNQ2 pot conf inactive, Kir21 spec inactive and KCNQ2 W236L MoA inactive.
Screening CC1CCCCC1n1c(=S)[nH]c2ccccc2c1=O (centres undefined) returned KCNQ2 pot 6.6, KCNQ2 block inactive, Kir21 confirm inactive, HEK293 ctr 208%, CHO-K1 Tl ctr 0.6, KCNQ1 sel pot 20, KCNQ2 pot conf 19, Kir21 spec inactive and KCNQ2 W236L MoA inactive.
CNCCC(Oc1ccc(C(F)(F)F)cc1)c1ccccc1 (centres undefined) was read as KCNQ2 block inactive.
For CS(=O)(=O)N(CC(=O)N1CCC(C(N)=O)CC1)Cc1ccc(Cl)c(Cl)c1 the results were KCNQ2 block inactive.
CCCc1cc(=O)oc2cc(OC(=O)CN3C(=O)NC4(CCCC4)C3=O)ccc12 was read as KCNQ2 pot inactive and KCNQ2 block inactive.
O=C(CCSc1nc(-c2ccco2)cc(C(F)(F)F)n1)N1CCN(c2ccccn2)CC1 was read as KCNQ2 block inactive.
`CCOC(=O)CC1C(=O)NCCN1c1nc2ccc(C)cn2c(=O)c1/C=C1\SC(=S)N(CC(C)C)C1=O` (centres undefined) gave KCNQ2 block inactive.
CCOc1ccc2oc(C(=O)N(CC)CC(=O)Nc3c(F)cccc3F)c(C)c2c1 was read as KCNQ2 block inactive.
Screening CCOc1ccc(Cl)cc1CNCCCSc1nc(C)cc(C)n1 returned KCNQ2 pot inactive, KCNQ2 block inactive, Kir21 confirm 52% and HEK293 ctr inactive.
For c1ccc(CNc2ncnc3ccccc23)cc1 the results were KCNQ2 pot inactive and KCNQ2 block inactive.
For COc1ccc(NC(=O)[C@H](Cc2c[nH]c3ccccc23)NC(=O)[C@@H]2Cc3ccccc3CN2)cc1 the results were KCNQ2 block inactive.
For CN(C)CCCn1cnc2c(c1=N)C(c1ccccc1)c1ccc3ccccc3c1O2 (centres undefined) the results were KCNQ2 block inactive, Kir21 confirm inactive and HEK293 ctr inactive.
`CCCCC#Cc1ccccc1CC(=O)Nc1ccccc1` gave KCNQ2 pot 7.13, KCNQ2 block inactive, Kir21 confirm inactive, HEK293 ctr inactive, CHO-K1 Tl ctr 99.4, KCNQ1 sel pot inactive, KCNQ2 pot conf 9.6, Kir21 spec inactive and KCNQ2 W236L MoA inactive.
Screening CCCCCc1ccc(CC(=O)Nn2c(C)nc3ccccc3c2=O)cc1 returned KCNQ2 pot 15.1, KCNQ2 block inactive, Kir21 confirm inactive, HEK293 ctr inactive, CHO-K1 Tl ctr 10.3, KCNQ1 sel pot inactive, KCNQ2 pot conf 93.1, Kir21 spec inactive and KCNQ2 W236L MoA inactive.
For CCCCNS(=O)(=O)c1ccc(NC(=O)c2c(-c3ccccc3Cl)noc2C)cc1 the results were KCNQ2 block inactive.
Screening COc1cc(NC(=O)C2CCN(S(=O)(=O)c3ccc4[nH]c(=O)oc4c3)CC2)cc(OC)c1 returned KCNQ2 block inactive.
For COc1cc(/C=N/NC(=O)c2ccc(CN3C(=O)c4cccc5cccc3c45)cc2)cc(OC)c1O the results were KCNQ2 block inactive.

Bioassay records (PubChem BioAssay)
